# High-throughput results (PubChem BioAssay)
# ASM inhibitor – Inhibitors of Secretory Acid Sphingomyelinase (S-ASM): qHTS | Sphingomyelin phosphodiesterase (Homo sapiens), P17405 | placental ASM, HMU-PC fluorogenic substrate, 60 min | Potency, µM (titrated, usually from 57.5 µM), without a hit: at the top dose activity change, negative = inhibition, hits mostly inhibitors | actives 0.006% (n = 340,000); note: potency is the fitted concentration of half-maximal effect
# Target sequence (P17405 47-631 limits assumed): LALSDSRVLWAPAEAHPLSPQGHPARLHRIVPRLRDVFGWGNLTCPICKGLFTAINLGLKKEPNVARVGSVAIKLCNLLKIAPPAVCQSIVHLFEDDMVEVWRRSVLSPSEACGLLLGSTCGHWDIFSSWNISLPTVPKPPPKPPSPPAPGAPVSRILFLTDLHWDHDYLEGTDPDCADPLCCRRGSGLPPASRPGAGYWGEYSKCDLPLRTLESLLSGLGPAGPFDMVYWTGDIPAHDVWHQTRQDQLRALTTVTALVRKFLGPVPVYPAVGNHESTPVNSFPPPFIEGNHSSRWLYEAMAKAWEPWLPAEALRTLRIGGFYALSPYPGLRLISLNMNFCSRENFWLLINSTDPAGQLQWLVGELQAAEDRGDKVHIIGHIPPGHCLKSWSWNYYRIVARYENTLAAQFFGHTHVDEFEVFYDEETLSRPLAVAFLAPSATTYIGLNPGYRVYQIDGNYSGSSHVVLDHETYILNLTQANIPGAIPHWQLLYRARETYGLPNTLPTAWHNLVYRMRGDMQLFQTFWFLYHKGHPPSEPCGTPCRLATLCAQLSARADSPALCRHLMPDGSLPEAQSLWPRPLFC
#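 Fluorogenic HMU-PC substrate (9 uM final) is turned over by placental ASM in 60 min at 37 C after a 10 min compound preincubation. Reaction ended by alkaline stop (pH 10), with fluorescence read at 386/447 nm.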
# SW480 rerep – A quantitative high throughput screen for small molecules that induce DNA re-replication in SW480 colon adenocarcinoma cells; SW480 DNA re-replication, Hoechst DNA content imaging, 48 h; Potency, µM (titrated, usually from 46.1 µM), for the others: at the highest dose re-replication activation, actives largely listed as activators; actives 1.8% (n = 340,000); note: potency is the fitted concentration of half-maximal effect; % of control where 0% means no effect; nearly all actives have a fitted effect of over 55% in size
#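 DNA re-replication was detected as more nuclei of elevated Hoechst intensity after 48 hr exposure to compound (23 nL pinned per well of 250 cells).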
# Giardia killer – Small Molecules that selectively kill Giardia lamblia: qHTS | Giardia lamblia trophozoite viability | activity change, % at 7.66 µM, hits read low | actives 0.15% (n = 340,000); in the data active = activity change below about -80%; inconclusive = between about -30% and that limit;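 note: parasites exposed to compound for two days anaerobically before the ATP read; % is set by controls: 0 for no effect and ±100 for the full control effect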
#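 Trophozoite viability was measured as ATP-dependent luminescence, read 15-30 min after reagent addition. Before that, parasites at 100 cells/well were exposed to compounds for 48 h, anaerobically, at 37 deg C.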
# KB-3-1 cytotox – qHTS assay for MDR1-selective chemotherapeutics: Primary screen using the parental adenocarcinoma cell KB-3-1 | actives 1.4% (n = 400,000) | Potency, µM (highest dose often 46.1 µM), most hits filed as cytotoxic | KB-3-1 viability, CellTiter-Glo ATP luminescence, 72 h | AID 1347075, 2019; note: potency is the fitted concentration of half-maximal effect; % is set by controls: 0 for no effect and ±100 for the full control effect; nearly all actives have a fitted effect of over 60% in size
#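 72 h, 37 °C compound treatment of KB-3-1 parental cells; CellTiter-Glo added, 10 min, luminescence read. Data corrected against DMSO-only plates and normalized before curve fitting.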
# MCF10A rereplic – A quantitative high throughput screen for small molecules that induce DNA re-replication in MCF 10a normal breast cells; Potency, µM (titrated, usually from 46.1 µM), for inactives: at the top dose activity, positive = re-replication, usual class: activators; MCF 10A DNA re-replication, Hoechst nuclear intensity, 48 h; actives 2.9% (n = 350,000); note: potency is the fitted concentration of half-maximal effect; % of control where 0% means no effect; nearly all actives have a fitted effect of over 50% in size
# KB-V1 cytotox – qHTS assay for MDR1-selective chemotherapeutics: Primary screen using the drug-selected MDR subline cells KB-V1; actives 3.4% (n = 400,000); AID 1347076, 2019; KB-V1 MDR cells viability, CellTiter-Glo, 72 h; Potency, µM (top dose mostly 46.1 µM), usual class: cytotoxic; note: potency is the fitted concentration of half-maximal effect; % is set by controls: 0 for no effect and ±100 for the full control effect; nearly all actives have a fitted effect of over 60% in size
#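 KB-V1 MDR subline cells in DMEM (phenol-red free, 10% FBS) exposed to compounds in qHTS concentration series for 72 h at 37 degrees C. Viability read by CellTiter-Glo luminescence; concentration-effect curves fitted after normalization and correction.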
# * = called active by the depositor; i = inactive; ? = inconclusive; · = no result given; ! = a repeat was not active; [ ] = dose if it differs, or a comment. The list is not random: actives were taken first. Their share in the collection is about 6.9%. Unless noted, calls come from the whole dose curve; as a rule, active = well fitted curve in the direction sought with a large enough effect; inconclusive = small, poorly fitted or top-dose-only effect, or another doubt; inactive = no such curve, though single readings can be large; an effect the other way counts as inactive or inconclusive.
SMILES,ASM inhibitor,SW480 rerep,Giardia killer,KB-3-1 cytotox,MCF10A rereplic,KB-V1 cytotox
CCOc1cc(N2CCOCC2)c(OCC)cc1NC(=O)c1cccc(S(=O)(=O)N2CC(C)OC(C)C2)c1 (centres undefined),·,·,·,i,·,i
CCOC(=O)c1ccc(NC(=O)COc2ccccc2CNCCc2ccccc2)cc1,-9%,-12%,-16,i,2.3µM*,i
COC(=O)c1ccc(C)c(NC(=O)c2ccc(CN3CCc4ccccc4C3)cc2)c1,3%,2%,-6,i,0%,i
CCOC(=O)c1ccc(N2C(=O)c3n[nH]c(C)c3C2c2ccc(OCC)cc2)cc1 (centres undefined),·,·,·,23µM*,·,?
CC(=O)c1cccc(NC(=O)c2sc(-n3nc(C)c(CCC(C)C)c3C)nc2C)c1,·,·,·,i,·,i
Cn1c(C(=O)N2CCN(c3cccc(C(F)(F)F)c3)CC2)cc2sccc21,-17%,23µM*,4,i,?,i
O=S(=O)(N1CCN(c2nc(-c3cccs3)nc3ccccc23)CC1)C(F)(F)F,·,·,17,i,·,i
Cc1nc2scc(C)n2c(=O)c1S(=O)(=O)Nc1cccc(C(F)(F)F)c1,·,·,·,i,·,?
Cc1ccccc1-c1ccc(Nc2ccc(N3CCOCC3)cc2)nn1,-1%,-2%,1,i,16%,21µM*
CCNc1ccc(S(=O)(=O)N(C)C)cc1NCC(=O)Nc1ccc(Br)cc1F,0%,2%,-13,i,5%,16µM*
FC(F)(F)c1cc(-c2ccco2)nc(NCCc2ccccc2)n1,6%,?,17,i,18µM*,i
Cc1ccc(S(=O)(=O)N2CCOCC2)s1,0%,-1%,16,i,8%,i
CC(C)CC1NC(=O)c2cccnc2-n2c1nc1ccccc1c2=O (centres undefined),·,·,·,i,·,i
C[C@@]12CCC(=O)C=C1C=CC1C2CC[C@]2(C)C1CC[C@@]21CCC(=O)O1 (some centres undefined),·,0%,·,·,14%,·
O=c1c(-c2ccc([N+](=O)[O-])cc2)coc2c(O)c(O)ccc12,0%,13µM*,-1,i,7%,?
CC(C)CC(=O)NC(=S)Nc1ccc(S(=O)(=O)NC(C)(C)C)cc1,-4%,3%,-3,i,5%,15µM*
O=C1C2=C(Nc3ccccc3SC2c2ccco2)c2ccccc21 (centres undefined),-26%,6%,-10,i,16µM*,i
Cc1cc(Cl)ccc1OCC(=O)NCc1ccncc1,-1%,-3%,4,i,-8%,?
O=C(CSc1nc2cc3ccccc3cc2[nH]1)Nc1ccc(F)cc1,-2%,0%,15,i,1%,16µM*!
O=C(Nc1ccc(F)cc1)Nc1csc2c1CCCC2,·,·,·,i,·,i
CSc1nc2ccc(S(=O)(=O)N3CCOCC3)cc2s1,3%,0%,8,i,2%,i
C#C[C@]1(OC(C)=O)CC[C@H]2[C@@H]3CCC4=C/C(=N/O)CC[C@@H]4[C@H]3CC[C@@]21CC,·,18%,·,·,?,·
O=C1[C@@H](Oc2ccccc2)[C@@H](c2ccncc2)N1c1ccncc1,1%,-62%,-20,i,0.18µM*,i
CC(=O)N[C@@H](CC(=O)O)C(=O)N[C@@H](CCC(=O)O)C(=O)O,·,-3%,·,·,-4%,·
CCn1nc(NC(=O)C(C)(C)C)c2cc3cccc(C)c3nc21,425%,?,1,i,6.5µM*,i
SMILES,ASM inhibitor,SW480 rerep,Giardia killer,KB-3-1 cytotox,MCF10A rereplic,KB-V1 cytotox
Cc1cccc(C)c1NC(=O)C(c1ccccc1F)n1c(=O)c(-c2cc3ccccc3[nH]2)nc2ccccc21 (centres undefined),·,·,·,i,·,i
C=CCn1c(SCc2c(C)noc2C)nc2sc(C)c(C)c2c1=O,-14%,?,7,i,23µM*,i
O=C(c1ccccc1)N1N=C(c2cccs2)CC1c1ccccc1O (centres undefined),-11%,-7%,12,i,17%,i
CC(=O)N1/C(=C/c2ccc(N(C)C)cc2)C(=O)c2ccccc21,-8%,2.1µM*,-17,?,?,i
OC(CNCC1CCCO1)Cn1c2ccc(Cl)cc2c2cc(Cl)ccc21 (centres undefined),-24%,19%,-11,?,?,?
COc1ccc(-c2cc(OC(=O)c3ccc(F)cc3)c3c(C)oc(C)c3c(=O)c2)cc1OC,·,·,·,i,·,i
CC(C)CC(=O)Nc1ccc(S(=O)(=O)Nc2cc3c(cc2N2CCOCC2)n(C)c(=O)c(=O)n3C)cc1,·,·,·,i,·,i
Cc1ccc(Cl)cc1N1CCN(C(CC(C)C)c2nnnn2CC2CCCO2)CC1 (centres undefined),1%,-4%,-16,?,2.9µM*,?
CN(C)c1ccc(/C=C/C(=O)c2ccccc2)cc1[N+](=O)[O-],-6%,1%,-11,i,13%,i
COC(=O)CCCCCN1C(=O)/C(=C\c2ccncc2)SC1=S,-17%,1%,9,i,26µM*,i
O=[N+]([O-])c1ccc(/C=N/NC(=S)Nc2ccccc2C(F)(F)F)o1,0%,·,-12,i,3%,i
N#Cc1ccccc1S(=O)(=O)Nc1ccc2c(c1)OCCO2,3%,-58%,-7,i,-1%,i
CCc1cccc(NC(=O)c2cc3c(=O)oc4ccc(C)cc4c3s2)c1,·,·,·,i,·,i
Fc1ccc(CNn2cnnc2SCc2ccc(F)cc2)cc1,0%,1%,4,i,5%,?
COc1cccc(-n2nnnc2SCC(=O)Nc2ccc3c(c2)OCCO3)c1,0%,0%[9.22 µM],-12,i,-1%,i
CCOc1ccccc1NC(=O)c1oc2ccccc2c1NC(=O)C1CC1,14%,3%,26,·,?,·
COc1ccc(C)cc1NC(=O)Nc1ccc2c(c1)CCC2,-3%,-9%,?,i,23µM*,i
